Assay [1] in a line: qHTS profiling of the MIPE4 collection as inhibitors of Plasmodium falciparum (3D7) proliferation (AID 743344).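 Further: scaled between DMSO vehicle wells and 0.29 µM artemisinin as full inhibition.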 Conditions: P. falciparum 3D7 in erythrocytes, SYBR Green DNA fluorescence, 72 h; at 28.5 µM unless noted. The essentials: (§1)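 Erythrocytes infected with P. falciparum (0.3% parasitemia, 2.5% hematocrit) incubated with compounds 72 h at 37 C, 5% CO2. Lysis with saponin/Triton buffer containing SYBR Green I, overnight at room temperature in the dark; DNA fluorescence (485/535 nm) normalised to 0.29 uM artemisinin and DMSO.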

A short description of assay [2]: qHTS profiling of the MIPE4 collection as inhibitors of Plasmodium falciparum (DD2) proliferation (AID 743345). The following applies: P. falciparum Dd2 in erythrocytes, SYBR Green DNA, 72 h; at 28.5 µM unless noted. The essentials:
as §1

The nature of assay [3]: qHTS profiling of the MIPE4 collection as inhibitors of Plasmodium falciparum (DD2) proliferation (Rep 2) (AID 743346). The following applies: P. falciparum Dd2 in erythrocytes, SYBR Green DNA, 72 h; at 28.5 µM unless noted. In outline:
as §1

The nature of assay [4]: qHTS profiling of the MIPE4 collection as inhibitors of Plasmodium falciparum (HB3) proliferation (AID 743347).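 Further: plate controls were DMSO vehicle wells for no effect and artemisinin wells for full effect.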 The following applies: P. falciparum HB3 in erythrocytes, SYBR Green DNA, 72 h; at 28.5 µM unless noted. In outline: as §1
In general terms: In qHTS, concentration-response curves come from the screen itself.

Assay [5] can be described thus: High-throughput drug toxicity screening in the BPDCN cell line Gen2.2 (AID 1224824).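 Further: cells exposed to compounds for 48 h before reading.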 The following applies: Gen2.2 BPDCN cells; at 45.8 µM (top of the series) unless noted. The essentials:
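Gen2.2 cells, 500 per well in phenol red-free RPMI with 10% FBS, exposed to compounds 48 h at 37 C, 5% CO2; viability by CellTiter-Glo luminescence. Percent activity scaled to DMSO (100%) and 9.2 uM bortezomib final (0%).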

The nature of assay [6]: High-throughput drug toxicity screening in the BPDCN cell line Cal-1 (AID 1224825). Conditions: Cal-1 BPDCN cell viability, qHTS; at 45.8 µM (top of the series) unless noted. In outline:
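Exponentially growing Cal-1 cells, 500 per well in phenol red-free RPMI with 10% FBS, were exposed to compounds for 48 h at 37 °C, 5% CO2. Viability was read by CellTiter-Glo luminescence and normalised to DMSO (100%) and 9.2 uM bortezomib (0%).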

The nature of assay [7]: qHTS Screen of the MIPE 4.0 Collection Against Ewings Sarcoma (RDES) (AID 1259252; active means well fitted curve in the direction sought with a large enough effect; an effect the other way counts as inactive or inconclusive; further: nearly all actives have a fitted effect of over 35% in size; further: potency means the concentration at half of the fitted maximal effect). The essentials: (§2)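 Here, cells in 5% FBS RPMI were exposed for two days (48 h) to compound dilutions added four hours after plating. ATP-based CellTiter-Glo luminescence measured viability, normalized to vehicle and no-cell blanks.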
The nature of assay [8]: qHTS Screen of the MIPE 4.0 Collection Against Ewings Sarcoma (EW8) (AID 1259255; active means well fitted curve in the direction sought with a large enough effect; an effect the other way counts as inactive or inconclusive; further: nearly all actives have a fitted effect of over 35% in size; further: potency means the concentration at half of the fitted maximal effect;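 on viability: 100% = DMSO-treated cells and 0% = medium-only wells without cells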). The essentials: as §2
The nature of assay [9]: qHTS assay for measurement of the activity of small molecule inhibitors on Zika virus induced Caspase-3 activity in human astrocytoma cells (AID 1224859; active means well fitted curve in the direction sought with a large enough effect; an effect the other way counts as inactive or inconclusive;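 further: plate controls were ZIKV-infected untreated cells for no effect and uninfected cells for full effect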). In outline: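 Percent inhibition of virus-induced caspase-3/7 signal is calculated against uninfected and ZIKV-infected control cells. Cells are SNB-19, infected at 2 FFU/cell for 6 h after 1 h compound exposure.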
Assay [10] in a line: qHTS Screen of the MIPE 4.0 Collection Against Ewings Sarcoma (TC32) (AID 1259256; active means well fitted curve in the direction sought with a large enough effect; an effect the other way counts as inactive or inconclusive; further: nearly all actives have a fitted effect of over 45% in size; further: potency means the concentration at half of the fitted maximal effect). In outline: as §2
Assay [11] can be described thus: qHTS Screen of the MIPE 4.0 Collection Against Ewings Sarcoma (TC71) (AID 1259253; active means well fitted curve in the direction sought with a large enough effect; an effect the other way counts as inactive or inconclusive; further: potency means the concentration at half of the fitted maximal effect; nearly all actives have a fitted effect of over 40% in size). In outline: as §2
Assay [12] can be described thus: qHTS profiling for inhibitors of Plasmodium falciparum (HB3) proliferation (AID 743324; active means well fitted curve in the direction sought with a large enough effect; an effect the other way counts as inactive or inconclusive;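 further: 100% = DMSO vehicle wells and 0% = artemisinin-treated control wells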). The following applies: Plasmodium falciparum HB3 blood-stage proliferation; at 28.7 µM (top of the series) unless noted. The essentials:
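P. falciparum HB3 grown in erythrocytes (0.3% parasitemia, 2.5% hematocrit final) with compound for 72 h at 37 C, 5% CO2. Parasite DNA detected by SYBR Green after saponin/triton lysis overnight; normalized to 0.29 uM artemisinin and DMSO.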

Assay [13] is described as follows: qHTS assay for measurement of the activity of small molecule inhibitors on Zika virus induced Caspase-3 activity in human iPSC derived neural progenitor cells (hNPCs) (AID 1224857; active means well fitted curve in the direction sought with a large enough effect; an effect the other way counts as inactive or inconclusive; further: % of control where 0% means no effect; nearly all actives have a fitted effect of over 65% in size). In outline: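 Cells were plated at 350 per well and grown 16 to 20 hours. Compound pretreatment lasted one hour, after which ZIKV (2 FFU/cell) was added for 6 hours. Percent inhibition was normalized between uninfected and infected controls.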

Structures are written as SMILES. Records with an inconclusive call do not appear. Activity calls are given as the source filed them. Unless noted, how the calls were made is not given here.

`CCCCC[C@H](O)C=C[C@H]1[C@H](O)CC(=O)[C@H]1CCCCCCC(=O)O` returned a parasite growth, % of DMSO control in [1] of 71.4%. For the same compound, the parasite growth remaining, % of DMSO control (lower = more inhibition) in assay [2] is 133%. Also, in assay [3], the parasite growth, % of control (lower = inhibition) is 71.7%. Further, the growth, % of control in assay [4] is 103%. In assay [5], the cell viability, % of control (lower = more cytotoxic) was 64.6%. The viability (% of control) in assay [6] is 93.2%. Further, the Potency entry in [7] and in assay [8] was “inactive” each time.
As for `Nc1nc(Cl)nc2c1ncn2[C@@H]1O[C@H](CO)[C@@H](O)[C@H]1F`, the parasite growth, % of DMSO control in assay [1] was 81.5%. For the same compound, the parasite growth remaining, % of DMSO control (lower = more inhibition) in assay [2] stood at 97.5%. This compound also came in with a parasite growth, % of control (lower = inhibition) in [3] of 63.9%. This compound yielded a growth, % of control in [4] of 96.1%. Besides, the cell viability, % of control (lower = more cytotoxic) in [5] is 159%. Further, the viability (% of control) in [6] worked out at 13.2%. Moreover, the Potency result in assay [9], in [7], in assay [8] and in [10] was “inactive” each time.
In assay [1], `O=c1[nH]nc(OCCCc2ccc(Cl)cc2)c(NCc2cccnc2)c1Br` came in with a parasite growth, % of DMSO control of 6.4%. Moreover, the parasite growth remaining, % of DMSO control (lower = more inhibition) in assay [2] worked out at 6.08%. The compound further had a parasite growth, % of control (lower = inhibition) in assay [3] of 30.4%. Further, in [4], the growth, % of control was 10.3%. The cell viability, % of control (lower = more cytotoxic) in assay [5] is 9.32%. The compound also registered a viability (% of control) in assay [6] of 8.48%. For the same compound, the Potency result in [9] was “inactive”. Moreover, the Potency in assay [7] is 18.7 µM (active); in assay [11], 16.6 µM (active); in assay [8] it was 13.2 µM (active).
Turning to `CC(C)(F)C[C@H](N[C@@H](c1ccc(-c2ccc(S(C)(=O)=O)cc2)cc1)C(F)(F)F)C(=O)NC1(C#N)CC1`, the parasite growth, % of DMSO control in assay [1] came out at 56.4%. The parasite growth remaining, % of DMSO control (lower = more inhibition) in assay [2] is 64.3%. This compound displayed a parasite growth, % of control (lower = inhibition) in assay [3] of 61%. This compound also displayed a growth, % of control in assay [4] of 68.4%. For the same compound, in assay [5], the cell viability, % of control (lower = more cytotoxic) came to 153%. Further, the viability (% of control) in assay [6] turned out to be 99.1%. Further, the Potency result in [9] is “inactive”. Further, the Potency was 18.7 µM (active) in [7] and 16.6 µM (active) in assay [8].
Regarding `OC(c1cc(C(F)(F)F)nc2c(C(F)(F)F)cccc12)C1CCCCN1` (stereo unspecified), the parasite growth, % of DMSO control in assay [1] came to 11%. Further, the parasite growth remaining, % of DMSO control (lower = more inhibition) in assay [2] turned out to be 9.36%. Also, the parasite growth, % of control (lower = inhibition) in assay [3] is 23.2%. Also, in [4], the growth, % of control was 61.8%. In assay [5], the cell viability, % of control (lower = more cytotoxic) is 9.36%. The compound also displayed a viability (% of control) in [6] of 7.54%. In addition, the Potency entry in [9] was “inactive”. The Potency in [8] was 20.9 µM (active); in assay [10] it was 26.4 µM (active).
In the case of `CC=C(C(=CC)c1ccc(O)cc1)c1ccc(O)cc1`, in assay [1], the parasite growth, % of DMSO control is 61.7%. Also, the parasite growth remaining, % of DMSO control (lower = more inhibition) in [2] came to 94.2%. Moreover, the parasite growth, % of control (lower = inhibition) in assay [3] is 67.7%. The compound further registered a growth, % of control in assay [4] of 70.1%. Moreover, the cell viability, % of control (lower = more cytotoxic) in assay [5] turned out to be 43.4%. In addition, in assay [6], the viability (% of control) was determined as 26.7%. Further, the Potency entry in assay [9] is “inactive”. For the same compound, the Potency in assay [7] is 20.9 µM (active).
Regarding `CNC(=O)[C@H](Cc1ccccc1)NC(=O)[C@H](CC(C)C)[C@H](CSc1cccs1)C(=O)NO`, the parasite growth, % of DMSO control in [1] was 4.98%. In [2], the parasite growth remaining, % of DMSO control (lower = more inhibition) was 8.14%. In assay [3], this compound returned a parasite growth, % of control (lower = inhibition) of 11.7%. The cell viability, % of control (lower = more cytotoxic) in assay [5] turned out to be 63.4%. In [6], this compound came in with a viability (% of control) of 56.4%. The Potency entry in assay [9] and in assay [10] was “inactive” throughout. In assay [11], the Potency is 5.9 µM (active).
`O=C1NC(=O)C(c2cnc3ccccn23)=C1c1cn2c3c(cccc13)CN(C(=O)N1CCOCC1)CC2`: in [12], the remaining proliferation (% of control), lower = more inhibition was 10.8%. For the same compound, the parasite growth, % of DMSO control in assay [1] was 22.1%. Also, the parasite growth remaining, % of DMSO control (lower = more inhibition) in [2] stood at 88%. The parasite growth, % of control (lower = inhibition) in assay [3] came to 59.2%. In assay [4], the growth, % of control was 54.5%. For the same compound, in assay [5], the cell viability, % of control (lower = more cytotoxic) was 36.5%. In addition, the viability (% of control) in [6] was found to be 24.4%. Also, in assay [9], the Potency entry was “inactive”. For the same compound, the Potency in [7] is 5.26 µM (active).
Turning to `O=C(c1ccc(C(=O)N2CCC(N3CCCC3)CC2)c(Nc2ccccc2)c1)N1CCC(N2CCCC2)CC1`, in assay [2], the parasite growth remaining, % of DMSO control (lower = more inhibition) came out at 66.3%. The same compound returned a parasite growth, % of control (lower = inhibition) in [3] of 33.2%. For the same compound, in assay [4], the growth, % of control came out at 82.3%. For the same compound, the cell viability, % of control (lower = more cytotoxic) in [5] was found to be 483%. Moreover, the Potency result in [13] and in [9] was “inactive” throughout. The Potency is 16.6 µM (active) in assay [7], 7.43 µM (active) in assay [11] and 6.62 µM (active) in [8].
On to `CC1C(=O)OC2C(O)C34C5CC(C(C)(C)C)C36C(OC(=O)C6O)OC4(C(=O)O5)C12O` (stereo unspecified), for which the parasite growth, % of DMSO control in assay [1] is 93.4%. In addition, in assay [2], the parasite growth remaining, % of DMSO control (lower = more inhibition) turned out to be 94.5%. For the same compound, the parasite growth, % of control (lower = inhibition) in assay [3] stood at 85.6%. Moreover, the growth, % of control in assay [4] came to 83.4%. In addition, the cell viability, % of control (lower = more cytotoxic) in [5] stood at 158%. Besides, the viability (% of control) in [6] is 16.8%. For the same compound, the Potency result in [9] and in assay [10] was “inactive” throughout. For the same compound, the Potency in assay [7] is 13.2 µM (active); in assay [11], 14.8 µM (active).
In the case of `C[C@H]1O[C@@H](n2cc(F)c(=O)[nH]c2=O)[C@H](O)[C@H]1O`, the parasite growth, % of DMSO control in assay [1] is 22.6%. For the same compound, the parasite growth remaining, % of DMSO control (lower = more inhibition) in [2] stood at 13.5%. For the same compound, the parasite growth, % of control (lower = inhibition) in assay [3] was found to be 7.59%. In addition, in assay [5], the cell viability, % of control (lower = more cytotoxic) was found to be 170%. In [6], this compound returned a viability (% of control) of 28.4%. In addition, the Potency entry in [9] is “inactive”. Moreover, the Potency in assay [7] was 18.7 µM (active); in [10], 9.35 µM (active).
As for `COc1c(C)c2c(c(O)c1CC=C(C)CCC(=O)O)C(=O)OC2`, in assay [2], the parasite growth remaining, % of DMSO control (lower = more inhibition) worked out at 17.9%. Also, the parasite growth, % of control (lower = inhibition) in assay [3] came out at 13.7%. For the same compound, the growth, % of control in assay [4] worked out at 7.33%. The cell viability, % of control (lower = more cytotoxic) in assay [5] stood at 94.4%. Moreover, the viability (% of control) in assay [6] was 16.3%. The figures for the Potency in [7], in assay [11] and in [8] were 3.72 µM (active), 2.35 µM (active) and 1.48 µM (active), respectively.

The values are drawn from PubChem BioAssay (NCATS).
